# Source: PubChem BioAssay AID720704 (The Scripps Research Institute Molecular Screening Center, 2013)
# Out of some 370,000 compounds screened, about 660 (0.18%) were called active. Rule as the data show it: active = inhibition above about 11%; inactive = the rest. The entries come from a sample that favours actives as a whole.
# Molecular target: 1-phosphatidylinositol 4,5-bisphosphate phosphodiesterase beta-3 (Homo sapiens) (UniProt Q01970)
# Assay: human PLC-beta3 inhibitors, primary screen, biochemical, fluorescence (AID 720704);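 also: 0% = median of compound wells on plate and 100% = full blocker control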
# Conditions: Purified PLC-beta3, fluorogenic substrate, at 12.2 µM, stronger effect = higher value
# 1-phosphatidylinositol 4,5-bisphosphate phosphodiesterase beta-3 (Homo sapiens), sequence (Q01970 whole entry, looked up): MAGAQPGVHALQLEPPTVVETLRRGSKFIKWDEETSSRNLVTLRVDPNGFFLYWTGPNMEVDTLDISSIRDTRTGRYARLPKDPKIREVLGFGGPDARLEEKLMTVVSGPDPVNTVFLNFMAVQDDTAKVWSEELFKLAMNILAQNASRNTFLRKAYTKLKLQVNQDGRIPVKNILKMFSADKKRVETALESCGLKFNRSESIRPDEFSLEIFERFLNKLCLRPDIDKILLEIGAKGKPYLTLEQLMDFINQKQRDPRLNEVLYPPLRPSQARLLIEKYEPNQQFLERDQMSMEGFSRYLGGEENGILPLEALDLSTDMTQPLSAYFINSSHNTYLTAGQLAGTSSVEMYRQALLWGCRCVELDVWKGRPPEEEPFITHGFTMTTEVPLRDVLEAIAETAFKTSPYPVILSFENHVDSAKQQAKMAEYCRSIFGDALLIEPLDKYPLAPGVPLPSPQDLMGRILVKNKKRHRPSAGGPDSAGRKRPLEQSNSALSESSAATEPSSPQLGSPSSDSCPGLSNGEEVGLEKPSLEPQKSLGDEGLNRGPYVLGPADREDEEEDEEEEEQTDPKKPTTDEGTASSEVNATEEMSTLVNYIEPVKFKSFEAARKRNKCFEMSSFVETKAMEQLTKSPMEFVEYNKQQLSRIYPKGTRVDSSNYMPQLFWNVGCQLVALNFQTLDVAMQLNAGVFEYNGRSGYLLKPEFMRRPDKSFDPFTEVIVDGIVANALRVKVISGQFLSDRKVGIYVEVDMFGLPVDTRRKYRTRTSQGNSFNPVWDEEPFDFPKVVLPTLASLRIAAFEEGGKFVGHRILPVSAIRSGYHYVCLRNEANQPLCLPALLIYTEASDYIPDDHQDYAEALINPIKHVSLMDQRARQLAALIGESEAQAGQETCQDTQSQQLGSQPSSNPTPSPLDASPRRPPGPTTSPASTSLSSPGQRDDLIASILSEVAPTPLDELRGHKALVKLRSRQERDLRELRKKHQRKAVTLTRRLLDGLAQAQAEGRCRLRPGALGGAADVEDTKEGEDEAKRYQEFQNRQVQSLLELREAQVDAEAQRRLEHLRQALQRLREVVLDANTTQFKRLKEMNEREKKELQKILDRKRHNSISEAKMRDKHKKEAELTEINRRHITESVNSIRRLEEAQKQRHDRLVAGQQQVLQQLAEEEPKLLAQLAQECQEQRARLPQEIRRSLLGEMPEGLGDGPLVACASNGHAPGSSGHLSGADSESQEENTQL
row,SMILES,inhibition
1,O=C(CNC(=O)c1ccccc1)OC(C(=O)Nc1cc([N+](=O)[O-])ccc1F)c1ccccc1 (stereo not given),-0.41% (inactive)
2,CCC(C)(C(=O)NC1CCCCC1)N(C)C(=O)c1ccc2c(c1)OCO2 (stereo not given),3.07% (inactive)
3,Cc1ccccc1N1CCN(C2CCCN(C(=O)c3cn4c(C)cccc4n3)C2)CC1 (stereo not given),-10.2% (inactive)
4,Cc1cc(NC(=O)COC(=O)c2ccc(F)c(S(=O)(=O)N3CCOCC3)c2)no1,11.6% (active)
5,Cc1cccc(C(=O)NCCCN2CCCC2=O)c1,11.5% (active)
6,Cc1ccc(/C=C/C(=O)O)cc1S(=O)(=O)N1CCC(Cc2ccccc2)CC1,-3.09% (inactive)
7,Cc1cc(C)c2nc(SCC(=O)N(C)C3CCS(=O)(=O)C3)cc(C)c2c1 (stereo not given),2.26% (inactive)
8,CCC[C@H]1CCCC/C=C\CCCC(=O)OCCN1C(=O)OC(C)(C)C,13.5% (active)
9,CCCCc1nc2ccccc2c(NC(=O)CN2CCN(C)CC2)c1CCC,32% (active)
10,CC(C)Cn1c(SCC(=O)Nc2ccc(Cl)cc2F)nc(O)cc1=O,-1.44% (inactive)
11,CC(C)(C)OC(=O)Nc1ccc([C@@H](NC(=O)OC(C)(C)C)C(=O)OC(C)(C)C)cc1,6.19% (inactive)
12,Cc1ccc(NC(=O)C(C)OC(=O)Cc2c[nH]c3ccccc23)cc1S(=O)(=O)N1CCOCC1 (stereo not given),-3.66% (inactive)
13,O=C(NCc1ccco1)c1nn2cccnc2c1Cl,-10.8% (inactive)
14,O=C(CN(CC1CCCO1)C(=O)CNS(=O)(=O)c1ccc(F)cc1)NCc1ccco1 (stereo not given),1.51% (inactive)
15,COc1ccc(S(=O)(=O)N2CCC(C(=O)OCC(=O)c3ccccc3)CC2)cc1[N+](=O)[O-],10.8% (active)
16,CCOc1ccc2nc(Cl)c(C3CC(c4ccccc4)=NN3C(=O)c3cccs3)cc2c1 (stereo not given),-0.32% (inactive)
17,COc1ccc([N+](=O)[O-])cc1N(CC(O)CN(CC(C)C)CC(C)C)S(=O)(=O)c1ccc(C)cc1 (stereo not given),-4.79% (inactive)
18,CCOC(=O)/C=C/CN(C(=O)OC(C)(C)C)S(=O)(=O)N1CC=CC1,5.79% (inactive)
19,COC(=O)CN1C(=O)C(O)=C(C(C)=O)C1c1ccc([N+](=O)[O-])cc1 (stereo not given),13.8% (active)
20,O=C(Nc1ccccc1C(=O)NCC1CCCO1)c1ccccc1F (stereo not given),-7.42% (inactive)
21,O=C(NCc1ccccc1)c1onc(CSc2nc3ccccc3[nH]2)c1C(=O)NCc1ccccc1,8.62% (inactive)
22,COC(=O)C1CC2=C(CC(C)(C)CC2=O)N(c2ccccc2)C1=O (stereo not given),-3.14% (inactive)
23,CC[C@]12c3[nH]c4ccc(Cl)cc4c3CCN1C(=O)[C@@H](CC(=O)NCCCOC)C[C@@H]2C(=O)N1CCN(C(=O)C2CC2)CC1,-4.01% (inactive)
24,Cc1ccc(C(=O)N(CN2CCCC2=O)c2ccc(F)cc2)cc1,3.26% (inactive)
25,CC(=O)O[C@]1(C(C)=O)CC[C@H]2[C@@H]3C=C(C)C4=CC(=O)CC[C@]4(C)[C@H]3CC[C@@]21C,-0.43% (inactive)
